# Reference: PubChem BioAssay AID1445 (SRMLSC, 2008)
# Out of some 220,000 compounds screened, about 910 (0.41%) were called active. This is one part of a sample in which actives are shown more often than they occur. Results with a measured potency or affinity are listed apart. A number with no mark means an inactive call.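 The calls were made as follows: active = primary inhibition above the hit cutoff, then over 50% inhibition at one or more dose response concentrations (cut at about 23% in these data, passing the limit was not always enough); inconclusive = conflicting primary data, or primary hits not chosen for dose response; inactive = low primary inhibition, or under 50% at every dose.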
# Molecular target: Aminopeptidase N (Plasmodium falciparum (isolate 3D7)) (UniProt O96935)
# Assay: malaria alanyl aminopeptidase activity blockers – biochemical, fluorogenic H-Leu-NHMec substrate, 1536-well (AID 1445);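 also: plate controls were DMSO full reaction for no effect and no enzyme background for full effect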
# Details: recombinant M1AAP, H-Leu-NHMec fluorogenic kinetic assay; at 30 µM, hits give high values unless noted
# Chain of Aminopeptidase N (Plasmodium falciparum (isolate 3D7)) (O96935 whole entry, looked up): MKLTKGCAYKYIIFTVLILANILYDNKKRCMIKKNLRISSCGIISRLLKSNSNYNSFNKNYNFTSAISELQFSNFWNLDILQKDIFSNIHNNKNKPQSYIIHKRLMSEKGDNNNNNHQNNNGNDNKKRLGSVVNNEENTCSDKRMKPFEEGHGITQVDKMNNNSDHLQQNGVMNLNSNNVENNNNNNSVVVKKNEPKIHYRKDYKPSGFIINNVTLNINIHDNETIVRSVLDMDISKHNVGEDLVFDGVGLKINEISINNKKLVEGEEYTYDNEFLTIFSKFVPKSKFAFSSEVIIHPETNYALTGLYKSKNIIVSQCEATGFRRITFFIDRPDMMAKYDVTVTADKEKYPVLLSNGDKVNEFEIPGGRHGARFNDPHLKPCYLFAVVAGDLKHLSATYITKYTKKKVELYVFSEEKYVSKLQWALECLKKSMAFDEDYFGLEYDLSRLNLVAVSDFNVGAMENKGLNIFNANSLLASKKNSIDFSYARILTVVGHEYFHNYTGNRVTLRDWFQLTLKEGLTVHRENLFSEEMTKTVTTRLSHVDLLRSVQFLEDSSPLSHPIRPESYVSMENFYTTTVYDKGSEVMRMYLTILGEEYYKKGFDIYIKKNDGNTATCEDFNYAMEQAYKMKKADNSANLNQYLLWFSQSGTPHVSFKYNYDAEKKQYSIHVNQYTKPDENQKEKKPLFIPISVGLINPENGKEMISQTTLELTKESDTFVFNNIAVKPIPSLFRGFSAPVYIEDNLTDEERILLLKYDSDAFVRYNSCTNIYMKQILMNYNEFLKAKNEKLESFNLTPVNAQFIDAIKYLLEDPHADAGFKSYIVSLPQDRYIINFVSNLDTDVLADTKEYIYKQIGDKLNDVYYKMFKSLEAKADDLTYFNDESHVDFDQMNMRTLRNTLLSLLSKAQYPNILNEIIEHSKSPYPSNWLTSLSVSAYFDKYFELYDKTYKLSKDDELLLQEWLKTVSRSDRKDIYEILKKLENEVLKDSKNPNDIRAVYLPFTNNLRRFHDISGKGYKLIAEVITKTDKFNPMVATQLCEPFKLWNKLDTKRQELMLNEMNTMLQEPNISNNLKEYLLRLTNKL
row,Structure (SMILES),inhibition
1,Cc1c(NC(=O)CN2C(=O)NC3(CCCCC3)C2=O)c(=O)n(-c2ccccc2)n1C,-1.23%
2,O=C(Nc1cnc2sc3c(n2c1=O)CCCC3)c1ccc(F)cc1,23.9% (active)
3,O=C(O)CCc1ccc(-c2ccccc2)n1NC(=O)c1cccs1,6.72%
4,Cc1cccc(N2CCN(C(=O)CC(NC(=O)c3ccccc3)c3ccccc3)CC2C)c1 (configuration not stated),-5.51%
5,O=C(CCCCn1c(=O)[nH]c2ccccc2c1=O)NCCc1c[nH]c2ccccc12,3.37%
6,CSc1nnnn1-c1ccc(C(=O)O)cc1,5.73%
7,CC(C)(C)N/C=C(\C#N)S(=O)(=O)c1ccc(Br)cc1,-2.81%
8,O=c1[nH]c(CN2CCN(c3ccc([N+](=O)[O-])cc3)CC2)nc2ccsc12,25.9% (active)
9,CC(=O)Nc1ccc(S(=O)(=O)NNC2=NS(=O)(=O)c3ccccc32)cc1,5.01%
10,Cc1ccc(-c2noc(CN(C(=O)C(c3ccccc3)c3ccccc3)C(C)C)n2)cc1,5.44%
11,CCOC(=O)C1=C2NC(=O)c3ccccc3N2C(=O)C1,7.37%
12,O=C(NCc1cccnc1)C(=O)NCC(c1ccco1)N1CCOCC1 (configuration not stated),11.1%
13,Cc1cnc(C(=O)Nc2cccc3cccnc23)cn1,24.3% (active)
14,CCOc1ccc(-c2cn(-c3cccc(SC)c3)c(=O)[nH]2)cc1,7.5%
15,CN(CC(=O)N1CCN(c2ccccn2)CC1)S(=O)(=O)c1cccc2nsnc12,3.43%
16,COc1ccc2cc1Oc1ccc(cc1)C[C@H]1c3cc(c(OC)cc3CCN1C)Oc1c(OC)c(OC)cc3c1[C@H](C2)N(C)CC3,0.59%
17,CCOc1ccc(CCNC(=O)COC(=O)c2cc(OC)cc(OC)c2)cc1OCC,6.82%
18,Cc1occc1C(=O)NCCCc1ccccc1,0.03%
19,CC1CCCCN1C(=O)c1cc2nc(-c3ccccc3)cc(-c3ccccc3)n2n1 (configuration not stated),2.04%
20,CN(C(=O)COC(=O)/C=C/c1cn(-c2ccccc2)nc1-c1ccc2c(c1)OCCO2)C1CCS(=O)(=O)C1 (configuration not stated),9.43%
21,O=C(CSc1nc2nc(-c3cccs3)cc(C(F)(F)F)c2c(=O)[nH]1)Nc1ccc(F)c(F)c1,12.9%
22,Cc1cccc(NC(=O)CN2C(=O)COc3ccc(Cl)cc32)c1C,0.78%
23,CCCOC(=O)CSc1nc(N)c(C#N)c(-c2ccco2)c1C#N,8.7%
24,CCc1cc2c(-n3nc(C)cc3C)ncnc2s1,4.83%
25,O=C(CSc1nc(O)cc(=O)[nH]1)N1c2ccccc2Sc2ccccc21,18.4%

row,Structure (SMILES),inhibition
1,Cc1ccc(-c2cc(N)n(Cc3ccc(Cl)cc3)n2)cc1,12.9%
2,COc1cc(CCC(=O)OCC(=O)Nc2ccccc2C(C)C)cc(OC)c1OC,-3.32%
3,O=C(COc1cc(F)ccc1[N+](=O)[O-])Nc1ccc(N2CCOCC2)cc1,1.97%
4,COc1cnn(Cc2ccccc2)c(=O)c1SCc1ccccc1,2.35%
5,COc1ccc(-c2nn(-c3ccccc3)cc2/C=C/C(=O)OCC(=O)Nc2cccc(C#N)c2)cc1,0.99%
6,CCOC(=O)N1CCN(c2c(N3CCN(c4ccccc4F)CC3)c(=O)c2=O)CC1,3.17%
7,O=C(N/N=C/c1cc(Cl)cc(Cl)c1O)c1ccncc1,29.6%
8,CC1(C)CC(=O)C2=C(C1)Nc1cc(C(=O)c3ccccc3)ccc1NC2c1ccccn1 (configuration not stated),18.1%
9,O=C(O)c1cccc(CN2C(=O)S/C(=C/c3cccc([N+](=O)[O-])c3)C2=O)c1,3.75%
10,COc1ccc(C2CC(c3ccc4ccccc4c3)=NN2C(=O)COC(=O)C2CCC(=O)N2)cc1 (configuration not stated),2.25%
11,COCCNC(=O)c1cc2c(=O)n3cccc(C)c3nc2n(Cc2ccncc2)c1=N,30.2%
12,COc1cc(C=O)ccc1OS(=O)(=O)c1ccc(NC(C)=O)cc1,7.57%
13,COC(=O)c1noc(C)c1-c1ccnn1C(=O)c1ccc(C)cc1,5.18%
14,Fc1ccc(-c2nc3c(Cl)cc(C(F)(F)F)cn3c2Cl)cc1,-1.92%
15,COc1ccc(/C=C2/S/C(=N/S(=O)(=O)Cc3ccccc3)NC2=O)cc1OC,12.7%
16,COc1cc(/C=C/C(=O)OCC(=O)NCc2cccs2)ccc1OC(F)F,4.72%
17,Nc1c(S(=O)(=O)c2ccccc2)c2nc3ccccc3nc2n1Cc1ccco1,21.5%
18,Cc1occc1C(=O)NNC(=O)c1ccccc1Br,-1.69%
19,Cc1cc2oc(=O)cc(CN3CCOCC3)c2cc1C,11.2%
20,COc1cc(C(=O)Nc2ccc([N+](=O)[O-])cn2)cc(OC)c1OC,13.8%
21,Cc1ccc(C(=O)Oc2cc(N)n(S(=O)(=O)c3ccc(C)cc3)n2)cc1,-3.58%
22,CCOC(=O)c1c(-c2ccc(-c3ccccc3)cc2)csc1NC(=O)C1C2CCC(O2)C1C(=O)O (configuration not stated),3.79%
23,COC(=O)Cc1[nH]n(-c2ccccc2)c(=O)c1C=Nc1ccc(C)cc1,-0.62%
24,CCN(CC)c1cc(C)c2cc(NC(=O)c3ccc(Br)o3)ccc2n1,8.17%
25,COc1ccc(/C=C2\SC(=S)N(C(Cc3ccccc3)C(=O)O)C2=O)cc1 (configuration not stated),4.89%

row,Structure (SMILES),inhibition
1,CCCCCCOc1ccc(C(=O)NCCCn2ccnc2)cc1,-4.66%
2,CCCc1nnc(NC(=O)CCC(=O)N2CCN(S(=O)(=O)c3ccc(C)cc3)CC2)s1,3.35%
3,O=C(Nc1nc2nc(-c3ccccc3)cc(=O)n2[nH]1)c1ccccc1,-0.35%
4,CCCc1ccc(-c2cc(NC(=O)CSc3n[nH]c(N)n3)n(-c3ccccc3)n2)cc1,-9.14%
5,O=C(COc1ccccc1[N+](=O)[O-])Nc1cccnc1,7.9%
6,O=C(NNC(=O)c1ccccc1Br)c1ccc(Cl)cc1,-5.75%
7,O=C(NC(NC(=S)Nc1ccc(Cl)c(Cl)c1)C(Cl)(Cl)Cl)c1ccco1 (configuration not stated),9.33%
8,O=C(O)c1cccc2[nH]c(C(F)(F)F)nc12,9.3%
9,COc1ccc(OC)c(C(=O)c2c(C)oc3cc([N+](=O)[O-])c(O)c([N+](=O)[O-])c23)c1,7.96%
10,COc1ccccc1-c1c(C)oc2c(CN3CCN(C)CC3)c(O)ccc2c1=O,8.67%
11,CC(=O)N1CCN(c2ccc(NC(=O)c3ccc(Br)o3)cc2Cl)CC1,4.42%
12,COc1ccc(/C=C/C(=O)NCc2cnn(C)c2C)cc1COc1ccc(Br)cc1,-0.2%
13,CC(C)C1C(C#N)=C(N)Oc2n[nH]c(-c3cccs3)c21 (configuration not stated),5.75%
14,COCCCN1C(=O)c2[nH]nc(-c3cc(C)cc(C)c3O)c2C1c1ccc(O)c(OC)c1 (configuration not stated),6.71%
15,Cc1cc(SCC(=O)N/N=C/c2ccc(O)c(O)c2)c(C)cc1Br,-0.74%
16,O=C(COc1ccc(Cl)cc1)NNC(=O)C(=O)N1CCCCC1,32.2%
17,COc1cc(C(=O)Nc2ccc(S(=O)(=O)Nc3ncccn3)cc2)c([N+](=O)[O-])cc1OC,1.81%
18,O=S(=O)(c1ccc(F)cc1)N1CCN=C1SCc1cccnc1,0.03%
19,Cc1[nH]c2ccc(OC(=O)N3CCOCC3)cc2c1C(=O)OC(C)C,8.46%
20,O=C(CSc1nnc(CCCN2C(=O)c3cccc4cccc(c34)C2=O)n1-c1ccccc1)N1CCCCC1,3.42%
21,CCOCCCNS(=O)(=O)c1ccc(OC)c(Cl)c1Cl,-1.01%
22,CCCCCn1c(NC2CCCCC2)nc2c1c(=O)[nH]c(=O)n2C,9.39%
23,Cc1nc(SCC(=O)NCc2cccs2)nc(C)c1C,1.91%
24,COc1ccc(NS(=O)(=O)c2cc(NC(=O)c3ccccc3F)ccc2N2CCCC2)cc1,3.17%
25,CN(Cc1cnccn1)Cc1nc(Cc2cccc(F)c2)no1,2.76%

row,Structure (SMILES),inhibition
1,CCOc1c(Cl)cnn(-c2ccc(C)cc2)c1=O,-0.82%
2,COc1ccc(C2c3c(-c4ccccc4)n[nH]c3C(=O)N2c2ccc(C(=O)O)cc2)cc1 (configuration not stated),5.67%
3,CC(=O)N1CCN(c2ccc(NC(=O)C(C)Oc3ccc(Cl)cc3Cl)cc2)CC1 (configuration not stated),4.51%
4,COC(=O)CN1C(c2ccc(Cl)cc2)=Nc2ccc(Cl)cc2C1c1ccccc1 (configuration not stated),8.62%
5,COc1ccc2c(c1)C(=O)N(c1ccccc1OC)C(=O)C2(C)C,11.7%
6,CCOC(=O)c1[nH]c2ccc(Br)cc2c1NC(=O)CCN1CCOCC1,4.62%
7,CCCCn1c(N)c(S(=O)(=O)c2ccc(C)cc2)c2nc3ccccc3nc21,12.5%
8,COc1ccccc1N1CCN(C(c2ccc(N(C)C)cc2)c2nnnn2CCc2ccccc2)CC1 (configuration not stated),-7.04%
9,O=C1CC(N(O)C2CC(=O)N(Cc3ccccc3)C2=O)C(=O)N1Cc1ccccc1 (configuration not stated),6.83%
10,CCN(CC)S(=O)(=O)c1ccc(-c2nnc(SCC(=O)N3CCOCC3)o2)cc1,-1.63%
11,O=C(N/N=C/c1ccco1)c1ccn[nH]1,7.66%
12,NC(=O)Cn1nc(C(F)(F)F)c2c1CCCC2,10.1%
13,COc1ccc(-c2nnn(CC(=O)N(CC(=O)NCCC(C)C)Cc3cccs3)n2)cc1OC,13.8%
14,COC(=O)CSc1[nH]c2ccc(F)cc2c1[N+](=O)[O-],13%
15,CCN1C(=S)SC(=O)C1=C1C=C(C)N(CCO)C(C)=C1,26.2% (active)
16,Cc1ccc(NC(=O)CN2C(=O)S/C(=C\c3ccc(-c4cccc(C(=O)O)c4C)o3)C2=O)cc1,0.51%
17,O=C(Nc1ccc(-n2cnnn2)cc1)C1CCCN1C(=O)NC1CCCCC1 (configuration not stated),3.93%
18,O=C(Nc1ccc(O)cc1C(=O)O)c1ccc2c(c1)C(=O)N(Cc1ccco1)C2=O,15.1%
19,CCOc1cc(/C=C2\SC(=Nc3ccc(F)cc3)N(c3ccc(F)cc3)C2=O)ccc1OCC(=O)O,16.8%
20,O=C(NC1CCCCC1)N1CCN(C(=O)c2ccco2)CC1,-0.86%
21,CC1CCCCN1C(=O)c1cc(-c2ccc(Cl)c(Cl)c2)on1 (configuration not stated),-16.2%
22,O=C(CNC(=O)c1ccccc1)N/N=C/c1cn[nH]c1-c1ccccc1,4.33%
